PubChem BioAssay AID504692 (The Scripps Research Institute Molecular Screening Center, 2011)
In all, about 340,000 compounds went through this assay and about 2,000 (0.59%) were called active. The full list was thinned out, with actives kept by preference. Unmarked numbers belong to inactive results. Cut-off read from the data, not from the text of the source: active = activation mostly above about 9.5% (no sharp cut-off); inactive = mostly below about 7.6%.

molecular target: 5-hydroxytryptamine receptor 5A (Homo sapiens) (UniProt P47898); assay: activation of human 5-HT5A receptor – cell-based, luminescence, full-deck HTS, counter-screen for OPRM1-OPRD1 heterodimer agonist project, primary screen (AID 504692); conditions: HTR5A agonist assay, at 9.3 µM, hits give high values;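 note: 0% = cells with vehicle only and 100% = reference agonist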
Sequence (P47898 whole entry, looked up): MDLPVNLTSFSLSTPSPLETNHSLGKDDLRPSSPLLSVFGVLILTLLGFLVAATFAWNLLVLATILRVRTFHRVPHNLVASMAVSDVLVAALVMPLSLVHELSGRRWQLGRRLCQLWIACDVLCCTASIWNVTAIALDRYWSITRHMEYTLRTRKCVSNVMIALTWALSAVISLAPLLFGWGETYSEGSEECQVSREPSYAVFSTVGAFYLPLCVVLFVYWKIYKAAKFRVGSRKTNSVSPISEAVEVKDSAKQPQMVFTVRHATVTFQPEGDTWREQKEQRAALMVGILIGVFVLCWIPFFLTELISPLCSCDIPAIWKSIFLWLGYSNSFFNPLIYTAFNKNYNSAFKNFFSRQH

| SMILES | activation |
| --- | --- |
| Cc1noc(C)c1S(=O)(=O)Nc1cc(C(F)(F)F)ccc1N1CCOCC1 | -0.69% |
| O=C(COC(=O)c1cc[n+]([O-])cc1)Nc1ccc(Cl)c(C(F)(F)F)c1 | 3.73% |
| O=C(NCCS(=O)(=O)c1ccc(Br)cc1)c1ccccc1Cl | 0.17% |
| c1cc(-c2nn[nH]n2)ccc1CN1CCCCC1 | 19.3% (active) |
| CN(CCC(=O)Nc1cc(S(=O)(=O)N(C)C)ccc1Cl)CC(=O)Nc1ccc(F)cc1 | 11.8% (active) |
| Cc1cc(NC(=O)CSc2nccn2-c2ccc([N+](=O)[O-])cc2)no1 | -1.99% |
| Cc1cnc(C(=O)N2CCCC(N3CCN(c4ccccc4F)CC3)C2)cn1 (stereo not drawn) | 5.27% |
| COc1ccccc1C(=O)NCCC(=O)NC(C)CCc1ccccc1 (stereo not drawn) | 5.98% |
| Cc1ccn2c(c1)nc(=O)c1cc(S(=O)(=O)N3CCC(C)CC3)ccc12 | 0.6% |
| Cc1cccc(N2Cc3ccccc3C2=NC(=O)c2ccc(Cl)nc2)c1 | 2.14% |
| C#CCOCCOCCOCCNc1nc(N2CCN(C(=O)Cn3cc(CCO)nn3)CC2)nc(N2CCN(C(=O)Cn3cc(CCCN=C(N)N)nn3)CC2)n1 | -2.92% |
| CC(C)OC(=O)c1ccc(NCc2cc(O)ccc2O)cc1Cl | 3.07% |
| COc1cccc(CCNC(=O)COc2cccc3c2OC(C)(C)C3)c1 | 10.4% (active) |
| COc1ccc(CN2CCCCC2C)cc1OC (stereo not drawn) | -0.45% |
| OCC1(CO)CC2(C1)CC(CO)(CO)C2 | -2.41% |
| CCOc1ccc(CCNC(=O)C(CC)n2nc(C)n3c(cc4sccc43)c2=O)cc1OCC (stereo not drawn) | 8.13% |
| CCN1CCN(C(=O)/C=C\C(=O)O)CC1 | 2.72% |
| CCOC(=O)c1c(-c2cccc(C)c2)csc1NC(=O)c1c(-c2ccccc2)noc1C | -1.55% |
| CC(C)CNC(=O)c1cc(-c2ccc(Br)cc2)on1 | 5.27% |
| OCCC1CN(Cc2cccn2-c2nccs2)CCN1CCc1ccccc1 (stereo not drawn) | 0.07% |

| SMILES | activation |
| --- | --- |
| O=C(/C=C/c1cccc(C(F)(F)F)c1)N1CCN(c2ccccn2)CC1 | 10.6% (active) |
| Cc1ccc(C(=O)O/N=C(\N)c2ccccn2)cc1Cl | 4.33% |
| C=CCSc1nnc2c(n1)-c1cccc3cccc-2c13 | -0.69% |
| O=C(NCc1cccs1)c1cc(-c2ccccn2)nc2ccc(Br)cc12 | 12.8% (active) |
| COc1ccc(-c2cc(=O)oc3cc(OCC(=O)N[C@@H](Cc4c[nH]c5ccccc45)C(=O)O)ccc23)cc1 | -4.61% |
| COc1ccc2c(c1)C(=O)CC(c1ccccc1)O2 (stereo not drawn) | -1.73% |
| CCOC(=O)c1cnc2sccn2c1=O | 21% (active) |
| Cc1ccc(NC(=S)NC(NC(=O)Cc2cccc3ccccc23)C(Cl)(Cl)Cl)cc1 (stereo not drawn) | 26.7% (active) |
| Cc1cc(NC(=O)COc2ccc([N+](=O)[O-])cc2)no1 | -2.97% |
| Cc1ccc(C)c(NC(=O)CCC(=O)N/N=C2/CC(=O)CC(C)(C)C2)c1 | 0.95% |
| Cc1ccc(-c2noc(CCC(=O)Nc3ccccc3N3CCN(C)CC3)n2)cc1 | -1.14% |
| Cc1ccc(-c2csc(SCC(=O)Nc3cc(C)on3)n2)cc1 | 14.7% (active) |
| O=C(c1cccc([N+](=O)[O-])c1)N1CCN(Cc2ccccc2)CC1 | 5.31% |
| N#CCCN(C(=O)COC(=O)c1ccc2c(c1)OCCO2)c1ccccc1 | 5.45% |
| COc1cccc(C(=O)NNS(=O)(=O)c2ccc(F)cc2)c1 | -2.33% |
| Cc1cccc(OCCC(=O)Nc2ccccc2C(N)=O)c1 | 1.89% |
| NC(=O)c1ncn([C@@H]2O[C@H](CNCc3cnc(N4CCOCC4)s3)[C@@H](O)[C@H]2O)n1 | -1.96% |
| COCCC(=O)N1CCC(Oc2ccc(C(=O)NCc3ccon3)cc2)CC1 | 1.64% |
| O=C(c1cccnc1)N(Cc1ccccc1)C(=O)c1cccnc1 | 5.83% |
| CC1Cc2ccccc2N1S(=O)(=O)c1cccc(C(=O)NCC(c2ccco2)N2CCCC2)c1 (stereo not drawn) | 2.58% |

| SMILES | activation |
| --- | --- |
| O=C(CSc1nnc(-c2ccc([N+](=O)[O-])cc2)o1)Nc1ccccn1 | 0.96% |
| Cc1cc(C)cc(C(=O)NCC(=O)OCC(=O)N2CCCCC2)c1 | -2.45% |
| COc1ccc(C(=O)NC(=S)Nc2ccc(Cl)cn2)cc1OC | 0.47% |
| CCNS(=O)(=O)c1ccc(NC(=O)Nc2cccc(C(F)(F)F)c2)cc1 | 12.8% (active) |
| CC1CCN(CC(=O)Nc2nccs2)CC1 | -1.58% |
| CCOC(=O)CC(=O)CSc1nc(-c2ccccc2)cc(-c2ccc(Cl)cc2)c1C#N | 10.7% (active) |
| Cc1c(Cl)c([N+](=O)[O-])nn1Cc1ccc(C(=O)N/N=C\c2cc(Cl)ccc2O)o1 | 13% (active) |
| O=C(CCc1nnc(Cc2ccc3c(c2)OCO3)o1)NCCc1ccccc1Cl | 10.7% (active) |
| O=c1cc(CO)oc(C(Nc2cccc([N+](=O)[O-])c2)c2ccccn2)c1O (stereo not drawn) | 0.87% |
| CCCCCOC(=O)c1ccc(N2C(=O)C3C4C=CC(C4)C3C2=O)cc1 (stereo not drawn) | -1.59% |
| CS(=O)(=O)c1ccc2c(c1)SC1=NC(=O)/C(=C/c3ccco3)C(=N)N12 | 3.34% |
| COc1ccccc1N(C)S(=O)(=O)c1ccc(C(=O)NC2CCCCCC2)cc1 | 2.54% |
| Oc1[nH]c2ccccc2c1N=Nc1c(F)c(F)c(F)c(F)c1F | 4.3% |
| CCOc1ccccc1NC(=O)CCS(=O)(=O)c1cccc2nsnc12 | 6.16% |
| NC(=O)C1(C(N)=O)OC1c1ccc(Cl)cc1Cl (stereo not drawn) | 3.12% |
| CCn1c(SCC(=O)N/N=C/c2ccncc2)nc2ccccc21 | 0.02% |
| O=C(c1ccco1)N1CCN(Cc2cccc(C(F)(F)F)c2)CC1 | 4.8% |
| O=C(COc1ccc(S(=O)(=O)Nc2cccc(C(F)(F)F)c2)cc1)N1CCOCC1 | 1.4% |
